The record followed here is PubChem BioAssay (NCI).

About 83,000 compounds went through this panel and 20% of them were active in at least one assay; those are over-represented in the sample as a whole.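 Cells were grown in 96-well plates and exposed to the test compound at a single concentration for 48 hours; results are reported as percent growth, with values below 10 considered active.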 Unmarked numbers belong to inactive results. Activity calls are given as the source filed them.

Some test systems named below: SR leukemia; RPMI-8226 leukemia; OVCAR-8 ovarian; OVCAR-5 ovarian; OVCAR-4 ovarian; SK-OV-3 ovarian; IGROV1 ovarian; OVCAR-3 ovarian; HS 578T breast; NCI/ADR-RES ovarian.
Holding throughout (assay): NCI-60 one-dose screen, 48 h (100 = growth as untreated, 0 = no growth, -100 = all killed)
Common to all, as to conditions: 10 µM unless noted

`CCCCCCCCCCCCCCCCNC(=O)Nc1ccc2ccccc2c1`: the growth in the assay on SR leukemia was 95.6%; with RPMI-8226 leukemia, 102%; in the assay with OVCAR-8 ovarian, 104%; in the assay with OVCAR-5 ovarian, 111%; in the assay with OVCAR-4 ovarian, 113%; in the assay on SK-OV-3 ovarian, 101%. Moreover, the growth is 101% in the assay with IGROV1 ovarian, 116% with OVCAR-3 ovarian, 107% in the assay on HS 578T breast and 110% in the assay on NCI/ADR-RES ovarian.

Turning to `COc1cc(/C=N/OC(=O)Nc2ccccc2)cc(OC)c1OC`, the growth with SR leukemia was 89.7%; in the assay with RPMI-8226 leukemia, 93.7%; in the assay on OVCAR-8 ovarian it was 113%; in the assay on OVCAR-5 ovarian, 104%; with OVCAR-4 ovarian, 105%; in the assay with SK-OV-3 ovarian, 104%. The growth in the assay with IGROV1 ovarian is 95.9%; in the assay on OVCAR-3 ovarian, 114%; in the assay on HS 578T breast it was 114%; with NCI/ADR-RES ovarian it was 109%.

In the case of `c1ccc(CN=C(NCc2ccccc2)NCc2ccccc2)cc1`, the growth in the assay with SR leukemia is 77.4%; in the assay on RPMI-8226 leukemia it was 43.5%; in the assay with OVCAR-8 ovarian, 56.4%; with OVCAR-5 ovarian it was 100%; with OVCAR-4 ovarian, 30.2%; with SK-OV-3 ovarian, 73.5%. The growth in the assay with IGROV1 ovarian is 60.4%; in the assay with OVCAR-3 ovarian it was 51.4%; in the assay with HS 578T breast, 96.7%; in the assay with NCI/ADR-RES ovarian, 86%.

In the case of `C[C@H]1O[C@@H](O[C@H]2[C@@H](O)C[C@H](O[C@H]3[C@@H](O)C[C@H](O[C@H]4CC[C@]5(C)C6CC[C@]7(C)[C@@H](C8=CC(=O)OC8)CC[C@]7(O)C6CC[C@@H]5C4)O[C@@H]3C)O[C@@H]2C)C[C@H](O)[C@@H]1O` (stereo not given in full), the growth is -32.7% (active) in the assay with SR leukemia; -18.8% (active) in the assay on RPMI-8226 leukemia; -79.1% (active) in the assay on OVCAR-8 ovarian; -100% (active) with OVCAR-5 ovarian; -51.4% (active) in the assay on OVCAR-4 ovarian; -92.5% (active) in the assay with SK-OV-3 ovarian. Besides, the growth in the assay with IGROV1 ovarian was -38.8% (active); with OVCAR-3 ovarian, -100% (active); in the assay with HS 578T breast, -1.73% (active); in the assay with NCI/ADR-RES ovarian it was -79.2% (active).

On to `C#C[C@]1(O)CCC2C3CCc4cc(O)ccc4C3CC[C@@]21C` (stereo not given in full), for which the growth in the assay on SR leukemia was 8.3% (active); in the assay on RPMI-8226 leukemia it was 28.4%; with OVCAR-8 ovarian, 47.5%; with OVCAR-5 ovarian, 78.1%; with OVCAR-4 ovarian, 66.8%; in the assay with SK-OV-3 ovarian, 43%. Besides, the growth is 55.2% in the assay on IGROV1 ovarian, 16.1% with OVCAR-3 ovarian, 4.63% (active) with HS 578T breast and 13.5% with NCI/ADR-RES ovarian.

On to `ICCC(c1ccccc1)(c1ccccc1)c1ccccc1`, for which the growth with SR leukemia is -28.7% (active); in the assay with RPMI-8226 leukemia, 20%; with OVCAR-8 ovarian, 70.8%; in the assay with OVCAR-5 ovarian, 82.6%; in the assay with OVCAR-4 ovarian, 50.8%; in the assay on SK-OV-3 ovarian, 74.6%. In addition, the growth in the assay with IGROV1 ovarian was 61.7%; with OVCAR-3 ovarian, 58.1%; in the assay with HS 578T breast, 48.3%; with NCI/ADR-RES ovarian, 74.6%.

For `CCCCCCCCCCNCCSS(=O)(=O)O`, the growth was 52.1% in the assay on SR leukemia; 98.2% in the assay with RPMI-8226 leukemia; 65.9% with OVCAR-8 ovarian; 103% in the assay with OVCAR-5 ovarian; 102% in the assay on OVCAR-4 ovarian; 84.8% in the assay on SK-OV-3 ovarian. In addition, the growth was 91.2% with IGROV1 ovarian, 72.3% with OVCAR-3 ovarian, 52.1% in the assay with HS 578T breast and 83.7% with NCI/ADR-RES ovarian.

`O=c1c2ccccc2c2nccn2c2cc(Cl)ccc12`: the growth with SR leukemia was 11%; in the assay with RPMI-8226 leukemia it was 64.8%; with OVCAR-8 ovarian it was 75.3%; in the assay with OVCAR-5 ovarian, 53.2%; with OVCAR-4 ovarian, 81.5%; in the assay on SK-OV-3 ovarian, 113%. In addition, the growth is 61.7% with IGROV1 ovarian, 99.1% in the assay with OVCAR-3 ovarian, 77.1% in the assay on HS 578T breast and 57.5% with NCI/ADR-RES ovarian.

Consider `COc1ccc(-c2c3c(N)nc(-c4ccncc4)nc3nc3c2c(C)nn3-c2ccccc2)cc1`, for which the growth is 17.1% in the assay on SR leukemia; 84.3% in the assay with RPMI-8226 leukemia; 63.2% in the assay on OVCAR-8 ovarian; 64.7% with OVCAR-5 ovarian; 11.4% in the assay with OVCAR-4 ovarian; 53.4% in the assay on SK-OV-3 ovarian. The growth in the assay on IGROV1 ovarian was 77%; in the assay with OVCAR-3 ovarian, 22.4%; with HS 578T breast it was 71.2%; with NCI/ADR-RES ovarian, 74.5%.

With `COc1ccc2nc(NC(=O)CN3CCn4c(nnc4C(F)(F)F)C3)sc2c1`, the growth was 87.8% in the assay on SR leukemia; 90% in the assay on RPMI-8226 leukemia; 96.5% in the assay with OVCAR-8 ovarian; 97.9% in the assay on OVCAR-5 ovarian; 104% with OVCAR-4 ovarian; 105% in the assay on SK-OV-3 ovarian. Also, the growth with IGROV1 ovarian is 92.8%; in the assay on OVCAR-3 ovarian, 93.7%; with HS 578T breast, 97%; with NCI/ADR-RES ovarian it was 93.6%.

Regarding `O=Cc1ccccc1C(=O)O`, the growth is 89.8% in the assay with SR leukemia; 106% in the assay on RPMI-8226 leukemia; 104% in the assay on OVCAR-8 ovarian; 97.9% in the assay with OVCAR-5 ovarian; 92.6% in the assay with OVCAR-4 ovarian; 104% in the assay with SK-OV-3 ovarian. Also, the growth in the assay on IGROV1 ovarian is 110%; with OVCAR-3 ovarian, 102%; in the assay on HS 578T breast, 100%; with NCI/ADR-RES ovarian, 104%.

Regarding `COCCOCCOCCOCCOc1ccc2c(c1)C(=O)c1nc3ncccc3c(=O)n1-2`, the growth in the assay with SR leukemia was -86.3% (active); with RPMI-8226 leukemia, -55.5% (active); in the assay with OVCAR-8 ovarian it was 0.221% (active); in the assay with OVCAR-5 ovarian it was -98.6% (active); in the assay with OVCAR-4 ovarian, -15.3% (active); with SK-OV-3 ovarian it was -4.3% (active). The growth in the assay with IGROV1 ovarian was 7.34% (active); in the assay on OVCAR-3 ovarian, -60.7% (active); in the assay on HS 578T breast, -25.2% (active); in the assay with NCI/ADR-RES ovarian, 0.343% (active).

As for `O=C1CSC(c2ccccc2Cl)N1c1nnc(Cn2nnc3ccccc32)o1` (stereo not given), the growth in the assay with SR leukemia is 76%; in the assay on RPMI-8226 leukemia, 69%; in the assay with OVCAR-8 ovarian, 82.5%; in the assay on OVCAR-5 ovarian it was 91.2%; in the assay with OVCAR-4 ovarian, 81%; in the assay with SK-OV-3 ovarian, 94.6%. Also, the growth with IGROV1 ovarian is 79.6%; in the assay with OVCAR-3 ovarian, 71.4%; with HS 578T breast it was 103%; in the assay with NCI/ADR-RES ovarian it was 62.4%.
